Measured values: PubChem BioAssay (NCI)
Compounds without any hit were thinned out: in the full panel of roughly 83,000, 20% have a hit.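 96-well plates, one dose, 48 hours. Percent growth reported; active if below 10.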 Activity calls are given as the source filed them.

Legend:
Experiment in all cases: NCI-60 one-dose screen, 48 h (100 = growth as untreated, 0 = no growth, -100 = all killed)
Conditions in all cases: 10 µM unless noted
[1] = test system: EKVX NSCLC
[2] = test system: SN12C renal
[3] = test system: UO-31 renal
[4] = test system: TK-10 renal
[5] = test system: ACHN renal
[6] = test system: CAKI-1 renal
[7] = test system: A498 renal
[8] = test system: CCRF-CEM leukemia
[9] = test system: MOLT-4 leukemia
[10] = test system: SR leukemia
[11] = test system: OVCAR-8 ovarian
[12] = test system: OVCAR-5 ovarian
[13] = test system: OVCAR-4 ovarian
[14] = test system: SK-OV-3 ovarian
[15] = test system: IGROV1 ovarian
[16] = test system: HS 578T breast
[17] = test system: NCI/ADR-RES ovarian
[18] = test system: T-47D breast
[19] = test system: RPMI-8226 leukemia
[20] = test system: OVCAR-3 ovarian

Measured: growth

CN1CCN(Cc2ccc(NC(=O)c3cncc(C#Cc4cnc5ccc(N6CCSCC6)nn45)c3)cc2C(F)(F)F)CC1
inactive: [18] 34.1%
active: [1] -47.1% | [2] -69.5% | [3] -11.5% | [4] -25.9% | [5] -91.4% | [6] -26.7% | [7] -81.9% | [8] 3.28% | [9] 4.9% | [10] -31.9% | [11] -67.7% | [12] -22.4% | [13] -13.7% | [14] -19.8% | [15] -9.25% | [16] -24.7% | [17] -11.6%

O=C(N/N=C/c1cccs1)c1[nH]c2ccc(Br)cc2c1-c1ccccc1
inactive: [1] 42.2% | [2] 45.7% | [3] 49.4% | [4] 121% | [5] 28.5% | [6] 25.7% | [9] 11.5% | [12] 46.1% | [13] 72.2% | [14] 36% | [15] 18% | [20] 21.5% | [16] 27.2% | [17] 17.8% | [18] 68.4%
active: [8] 8.56% | [10] 6.19% | [19] 3.64% | [11] 3.38%

CNC(=O)c1cc(-c2ccc(NC(=O)Nc3ccc(N4CCOCC4)c(C(F)(F)F)c3)cc2)nc2cccnc12
inactive: [1] 76.6% | [2] 41.6% | [3] 43.2% | [4] 156% | [5] 50.8% | [6] 64% | [7] 79.9% | [8] 40.5% | [9] 34.6% | [10] 13.6% | [11] 49.9% | [12] 91.4% | [13] 49.3% | [15] 57.5% | [16] 32.2% | [17] 68.6% | [18] 39.6%

COc1ccc(CNS(=O)(=O)/N=C2\NC(=O)NC2=C(Cl)Cl)cc1
active: [7] -9.6%
inactive: [1] 83.2% | [2] 20.7% | [3] 48.9% | [4] 41.6% | [5] 32.7% | [6] 45.9% | [8] 15.8% | [9] 19% | [10] 20.5% | [19] 15.3% | [11] 10.8% | [12] 37.2% | [13] 69.1% | [15] 43.5% | [20] 30% | [16] 44% | [18] 44%

O=C(CSc1nc2sc3c(c2c(=O)n1-c1ccc(Cl)cc1)CCCC3)NNC(=O)Nc1cccc(C(F)(F)F)c1
active: [5] 6.86% | [7] -5.48% | [9] 8.64% | [10] 5.49% | [20] 5.17%
inactive: [1] 31.5% | [2] 14.6% | [3] 13.2% | [4] 48.3% | [6] 13.7% | [8] 17.1% | [11] 22.1% | [12] 52.6% | [13] 22.5% | [15] 24.4% | [16] 56.9% | [17] 32.2% | [18] 13.2%

Clc1ccc(-c2cn3cc(Cc4ccc(Cl)c(Cl)c4)sc3n2)cc1
inactive: [1] 69.8% | [2] 76.6% | [3] 68.1% | [4] 112% | [5] 47% | [6] 42.6% | [7] 82.3% | [8] 79.7% | [9] 61% | [10] 94.5% | [19] 90.9% | [11] 75.5% | [12] 83.6% | [13] 56.1% | [15] 62.5% | [16] 94.1% | [17] 88.9% | [18] 50.4%

COc1ccccc1/C=C/C=N/NC1=NC2C(S1)N(C)C(=O)N2C (stereo not drawn)
active: [7] -18.2% | [20] -12% | [16] 3.97%
inactive: [1] 40.1% | [2] 39.1% | [3] 49% | [4] 76.3% | [5] 46.3% | [6] 30.6% | [8] 15.3% | [9] 21% | [10] 13.2% | [11] 31.1% | [12] 52.3% | [13] 72% | [14] 32.9% | [15] 46% | [17] 28.9% | [18] 31.2%

COc1cc(/C=C/C(=O)c2cc(OC)c(OC)c(OC)c2)ccc1OCc1ccc(F)cc1
inactive: [1] 51.2% | [2] 67.9% | [3] 45.4% | [4] 159% | [5] 64.8% | [6] 45.8% | [9] 46.2% | [10] 16.3% | [11] 15.4% | [12] 57.7% | [13] 46.9% | [14] 45.5% | [15] 40.7% | [20] 38.2% | [16] 89.7% | [17] 20% | [18] 38.3%
active: [8] 5.5% | [19] -16.1%

COc1cccc(NC2=CC(=O)C(C)=C(C)C2=O)c1
inactive: [1] 36.7% | [2] 80.5% | [3] 86% | [4] 135% | [5] 70.9% | [6] 93% | [7] 67.2% | [8] 15.8% | [9] 17.9% | [10] 23.2% | [19] 17.5% | [11] 16.9% | [12] 101% | [15] 40% | [16] 112% | [18] 47.7%
active: [13] -1.68%

Cc1nc2cnc(N)c(C#Cc3cncc(C(=O)Nc4ccc(Cl)c(C(F)(F)F)c4)c3)c2nc1C
inactive: [1] 82.4% | [2] 36.3% | [3] 19.9% | [4] 67.7% | [5] 30.3% | [6] 18.8% | [8] 23.2% | [9] 35.6% | [11] 69.7% | [12] 54.5% | [13] 65.2% | [14] 120% | [15] 16.9% | [20] 39.3% | [16] 35.4% | [17] 63.9% | [18] 109%
active: [10] -18.8% | [19] -10.2%

CSc1ccc2c(c1)N(C(=O)/C(C#N)=C/c1c[nH]c3ccccc13)c1ccccc1S2
inactive: [1] 34.8% | [2] 33.9% | [3] 50.4% | [4] 71.3% | [5] 39.9% | [6] 38.5% | [7] 10.8% | [8] 19% | [9] 30.5% | [10] 34.4% | [11] 52.4% | [12] 63.1% | [13] 59.5% | [15] 40.2% | [20] 37.5% | [16] 37.8% | [18] 29.9%

COc1ccc(-c2nc3ccc(-c4nnc(SCC(=O)Nc5ccc(C(=O)/C=C/c6ccccc6)cc5)o4)cc3[nH]2)cc1OC
inactive: [1] 104% | [2] 94.8% | [3] 88.5% | [4] 133% | [5] 96.3% | [6] 97% | [7] 112% | [8] 88.4% | [9] 80.5% | [10] 83.6% | [19] 64% | [11] 104% | [12] 99.4% | [13] 109% | [15] 96.4% | [16] 96.1% | [17] 110% | [18] 86.9%

CCOc1ccc([C@H]2C(C(=O)c3ccc(Cl)cc3)C3(N[C@@H]2c2ccccc2)C(=O)Nc2ccc(Br)cc23)cc1 (stereo partly drawn)
inactive: [1] 33.6% | [3] 32.7% | [4] 53.4% | [5] 10.7% | [6] 31.8% | [7] 46.7% | [8] 34.9% | [11] 38% | [12] 51.2% | [13] 45.5% | [14] 58.6% | [15] 13.5% | [16] 46.1% | [17] 64.7% | [18] 31.4%
active: [2] 6.51% | [9] 2.38% | [10] -24% | [20] -29.5%

NS(=O)(=O)c1ccc(Nc2nc(Nc3ccccc3)nc(-n3nc(-c4ccccc4)cc3-c3ccccc3)n2)cc1
inactive: [1] 40.3% | [2] 41.2% | [3] 29.1% | [4] 108% | [5] 15.3% | [6] 21% | [8] 10.7% | [11] 40% | [12] 78.1% | [13] 37.9% | [14] 65.8% | [15] 25.6% | [20] 31.5% | [16] 64.6% | [17] 45% | [18] 36.9%
active: [9] 4.14% | [10] 0.684% | [19] 6.63%

O=C(NNc1nc2cc(F)ccc2n2c(CN3CC4(COC4)C3)ccc12)c1cnccn1
active: [8] 4.02% | [9] 6.4% | [10] 0.659% | [11] 8.35%
inactive: [1] 17.6% | [2] 22.4% | [3] 13.7% | [4] 38.9% | [5] 13.7% | [6] 19.3% | [19] 22% | [12] 38.1% | [13] 33.3% | [14] 15.2% | [15] 18.6% | [20] 16.1% | [16] 65.3% | [17] 22% | [18] 26.2%

Cn1ccnc1C(=O)/C=C/c1ccc(NC(=O)Nc2ccccc2)cc1
inactive: [1] 16.5% | [2] 45.6% | [3] 40.7% | [4] 85.9% | [5] 26.8% | [6] 31.9% | [12] 14.8% | [13] 42.7% | [14] 13.3% | [15] 19.2% | [17] 22.2% | [18] 15.7%
active: [8] 7.34% | [9] 4.35% | [10] -3.08% | [19] 8.95% | [11] -1.17% | [20] 6.45% | [16] 5.48%
